Laboratory results published in the supplement of paper PMC8975748.
Where a name gives a salt, the structure may show the parent alone.

Tested on: Saccharomyces cerevisiae BY4741 SeMeCo community
Test: z-score of subpopulation abundance vs DMSO median, subpopulation auxotrophic for HL; higher = larger share of this subpopulation than in DMSO controls
Settings: 10 µM; 24 h; SM minimal medium; subpopulation (auxotrophy): HL
Summary of the method: (§1)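 A community of Saccharomyces cerevisiae BY4741 was built from four plasmids that each restored one auxotrophy and encoded a distinct fluorescent protein. Pre-grown overnight to OD600 1.0 and diluted to 0.3, it was dispensed at 70 µl into 384-well plates acoustically predosed with library drugs for a final 10 µM, and grown 24 h in minimal SM medium. Cells were then paraformaldehyde-fixed and imaged by automated confocal microscopy. Thresholds and autofluorescence correction came from single-auxotroph fluorescent strains, and each subpopulation's abundance was scored as a z-score relative to the vehicle-well median.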

SMILES | z-score of subpopulation abundance
Clc1ccc(CSC(Cn2ccnc2)c2ccc(Cl)cc2Cl)cc1 (stereo not given) [Sulconazole Nitrate] | 11
COc1ccc(C2CNC(=O)C2)cc1OC1CCCC1 (stereo not given) [Rolipram] | -0.38
C[C@]12CC[C@@H]3c4ccc(O)cc4CC[C@H]3[C@@H]1CC[C@@H]2OC(=O)CCC1CCCC1 [Estradiol Cypionate] | -0.29
C[C@@H](NCCCc1cccc(C(F)(F)F)c1)c1cccc2ccccc12 [Cinacalcet HCl] | 1.05
Cc1cc(/C=C/c2ccc3cc(N(C)C)ccc3[n+]2C)c(C)n1-c1ccccc1 [pyrvinium] | -1.44
CC(C)Cc1ccc(C(C)C(=O)O)cc1 (stereo not given) [Ibuprofen Lysine] | -0.13
O=C(Cn1cnnn1)N[C@@H]1C(=O)N2C(C(=O)O)=C(CSc3nncs3)CS[C@H]12 [Ceftezole sodium] | 0
CC[N+](C)(C)c1cccc(O)c1 [Edrophonium chloride] | -0.46
Nc1ccc(S(N)(=O)=O)cc1 [Sulfanilamide] | -1.05
CCCN(CCC)CCc1cccc2c1CC(=O)N2 [Ropinirole HCl] | 0.65
CN(C)CCCC1(c2ccc(F)cc2)OCc2cc(C#N)ccc21 (stereo not given) [Citalopram HBr] | -0.06
CN1CCCN=C1/C=C/c1cccs1 [Pyrantel Pamoate] | -0.22
CN(C)CCC[C@@]1(c2ccc(F)cc2)OCc2cc(C#N)ccc21 [Escitalopram Oxalate] | -0.1
CCCCCC(=O)O[C@]1(C(C)=O)CC[C@H]2[C@@H]3CCC4=CC(=O)CC[C@]4(C)[C@H]3CC[C@@]21C [Hydroxyprogesterone caproate] | 1.2
C[C@]12CCC(=O)C=C1[C@@H]1C[C@@H]1[C@H]1[C@@H]3[C@@H]4C[C@@H]4[C@@]4(CCC(=O)O4)[C@@]3(C)CC[C@@H]12 [Drospirenone] | 0.14
CCC(C)(C)c1ccc(CC(C)CN2C[C@@H](C)O[C@@H](C)C2)cc1 (stereo not given in full) [Amorolfine HCl] | 1.91
CC(=O)N[C@H]1[C@H]([C@H](O)[C@H](O)CO)OC(C(=O)O)=C[C@@H]1NC(=N)N [Zanamivir] | 1.66
CCOc1cc(N)c([N+](=O)[O-])cc1C(=O)NC1CCN(CC2CC=CCC2)CC1 (stereo not given) [Cinitapride Hydrogen Tartrate] | -0.01

SMILES | z-score of subpopulation abundance
CCC(=O)c1c(O)cc(O)cc1O [Flopropione] | -0.4
CCCCCNC(=N)N/N=C/c1c[nH]c2ccc(OC)cc12 [Tegaserod Maleate] | 2.5
CC(C)c1c(C(=O)Nc2ccccc2)c(-c2ccccc2)c(-c2ccc(F)cc2)n1CC[C@@H](O)C[C@@H](O)CC(=O)O [Atorvastatin] | 5.39
COc1ccc(C(C)=O)c(O)c1 [Paeonol] | -0.25
NC12CC3CC(CC(C3)C1)C2 [Amantadine] | -0.09
COC(=O)C1=C(C)NC(C)=C(C(=O)OC(C)(C)CN(C)CCC(c2ccccc2)c2ccccc2)C1c1cccc([N+](=O)[O-])c1 (stereo not given) [Lercanidipine] | 2.31
NC1CCN(c2nc3c(cc2F)c(=O)c(C(=O)O)cn3-c2ccc(F)cc2F)C1 (stereo not given) [Tosufloxacin p-Toluenesulfonate Hydrate] | -0.52
CC1(C)S[C@@H]2[C@H](NC(=O)[C@H](N)c3ccc(O)cc3)C(=O)N2[C@H]1C(=O)O [Amoxicillin] | -0.54
CCC1=C(C)CN(C(=O)NCCc2ccc(S(=O)(=O)NC(=O)N[C@H]3CC[C@H](C)CC3)cc2)C1=O [Glimepiride] | 0.01
O=C(O)c1ccccc1C(=O)Nc1ccc(S(=O)(=O)Nc2nccs2)cc1 [Phthalylsulfathiazole] | -0.66
Clc1ccc(CCC(Cn2ccnc2)Sc2c(Cl)cccc2Cl)cc1 (stereo not given) [Butoconazole] | 31.6
Cc1ccc(Sc2ccccc2N2CCNCC2)c(C)c1 [Vortioxetine] | 0.77
CN(Cc1cnc2nc(N)nc(N)c2n1)c1ccc(C(=O)N[C@@H](CCC(=O)O)C(=O)O)cc1 [Methotrexate disodium] | 10.8
CC[C@@H]1/C=C(\C)C[C@H](C)C[C@H](OC)[C@H]2O[C@@](O)(C(=O)C(=O)N3CCCC[C@H]3C(=O)O[C@H](/C(C)=C/[C@@H]3CC[C@H](Cl)[C@H](OC)C3)[C@H](C)[C@@H](O)CC1=O)[C@H](C)C[C@@H]2OC [Pimecrolimus] | 4.57
CN(Cc1cnc2nc(N)nc(N)c2n1)c1ccc(C(=O)N[C@@H](CCC(=O)O)C(=O)O)cc1 [Methotrexate] | 6.68
CCC[S+]([O-])c1ccc2[nH]c(NC(=O)OC)nc2c1 (stereo not given) [Albendazole Oxide] | -0.18
COC(=O)C1=C(C)NC(C)=C(C(=O)OC)C1c1ccccc1[N+](=O)[O-] [Nifedipine] | -0.95

Tested on: Saccharomyces cerevisiae BY4741 SeMeCo community
Test: z-score of subpopulation abundance vs DMSO median, subpopulation auxotrophic for HLM; higher = larger share of this subpopulation than in DMSO controls
Settings: 10 µM; 24 h; SM minimal medium; subpopulation (auxotrophy): HLM
Summary of the method: as §1

SMILES | z-score of subpopulation abundance
CCCCOc1cc(C(=O)NCCN(CC)CC)c2ccccc2n1 [Dibucaine HCl] | -0.03
COc1ccc(C2CNC(=O)C2)cc1OC1CCCC1 (stereo not given) [Rolipram] | -1.22
C[C@]12CC[C@@H]3c4ccc(O)cc4CC[C@H]3[C@@H]1CC[C@@H]2OC(=O)CCC1CCCC1 [Estradiol Cypionate] | 0.33
Cc1cc(/C=C/c2ccc3cc(N(C)C)ccc3[n+]2C)c(C)n1-c1ccccc1 [pyrvinium] | -0.3
CC(C)Cc1ccc(C(C)C(=O)O)cc1 (stereo not given) [Ibuprofen Lysine] | -0.36
O=C(Cn1cnnn1)N[C@@H]1C(=O)N2C(C(=O)O)=C(CSc3nncs3)CS[C@H]12 [Ceftezole sodium] | 0.32
CC[N+](C)(C)c1cccc(O)c1 [Edrophonium chloride] | -0.47
Nc1ccc(S(N)(=O)=O)cc1 [Sulfanilamide] | -0.21
CCCN(CCC)CCc1cccc2c1CC(=O)N2 [Ropinirole HCl] | -0.19
CN(C)CCCC1(c2ccc(F)cc2)OCc2cc(C#N)ccc21 (stereo not given) [Citalopram HBr] | 0.45
CN1CCCN=C1/C=C/c1cccs1 [Pyrantel Pamoate] | 0.61
CN(C)CCC[C@@]1(c2ccc(F)cc2)OCc2cc(C#N)ccc21 [Escitalopram Oxalate] | -0.63
CCCCCC(=O)O[C@]1(C(C)=O)CC[C@H]2[C@@H]3CCC4=CC(=O)CC[C@]4(C)[C@H]3CC[C@@]21C [Hydroxyprogesterone caproate] | 0.65
C[C@]12CCC(=O)C=C1[C@@H]1C[C@@H]1[C@H]1[C@@H]3[C@@H]4C[C@@H]4[C@@]4(CCC(=O)O4)[C@@]3(C)CC[C@@H]12 [Drospirenone] | 0.31
CC[C@H]1OC(=O)[C@H](C)[C@@H](O[C@H]2C[C@@](C)(OC)[C@@H](O)[C@H](C)O2)[C@H](C)[C@@H](O[C@@H]2O[C@H](C)C[C@H](N(C)C)[C@H]2O)[C@](C)(O)C[C@@H](C)/C(=N\OCOCCOC)[C@H](C)[C@@H](O)[C@]1(C)O [Roxithromycin] | -0.45
CC(=O)N[C@H]1[C@H]([C@H](O)[C@H](O)CO)OC(C(=O)O)=C[C@@H]1NC(=N)N [Zanamivir] | 0.19
CCOc1cc(N)c([N+](=O)[O-])cc1C(=O)NC1CCN(CC2CC=CCC2)CC1 (stereo not given) [Cinitapride Hydrogen Tartrate] | -0.29
CCC(=O)c1c(O)cc(O)cc1O [Flopropione] | 0.03
CCCCCNC(=N)N/N=C/c1c[nH]c2ccc(OC)cc12 [Tegaserod Maleate] | 1.63
CC(C)c1c(C(=O)Nc2ccccc2)c(-c2ccccc2)c(-c2ccc(F)cc2)n1CC[C@@H](O)C[C@@H](O)CC(=O)O [Atorvastatin] | 1.21
Cc1cc(NS(=O)(=O)c2ccc(N)cc2)no1 [Sulfamethoxazole sodium] | -0.73
NC12CC3CC(CC(C3)C1)C2 [Amantadine] | -0.36
COC(=O)C1=C(C)NC(C)=C(C(=O)OC(C)(C)CN(C)CCC(c2ccccc2)c2ccccc2)C1c1cccc([N+](=O)[O-])c1 (stereo not given) [Lercanidipine] | 1.04
NC1CCN(c2nc3c(cc2F)c(=O)c(C(=O)O)cn3-c2ccc(F)cc2F)C1 (stereo not given) [Tosufloxacin p-Toluenesulfonate Hydrate] | -0.56
CCC1=C(C)CN(C(=O)NCCc2ccc(S(=O)(=O)NC(=O)N[C@H]3CC[C@H](C)CC3)cc2)C1=O [Glimepiride] | 0.03
O=C(O)c1ccccc1C(=O)Nc1ccc(S(=O)(=O)Nc2nccs2)cc1 [Phthalylsulfathiazole] | -0.76
Clc1ccc(CCC(Cn2ccnc2)Sc2c(Cl)cccc2Cl)cc1 (stereo not given) [Butoconazole] | 27.1
Cc1ccc(Sc2ccccc2N2CCNCC2)c(C)c1 [Vortioxetine] | 0.2
CN(Cc1cnc2nc(N)nc(N)c2n1)c1ccc(C(=O)N[C@@H](CCC(=O)O)C(=O)O)cc1 [Methotrexate disodium] | 14.3
Clc1ccc(CCC(Cn2ccnc2)Sc2c(Cl)cccc2Cl)cc1 (stereo not given) [Butoconazole nitrate] | 20.2
